Results as given in PubChem BioAssay (NCI).
The panel holds about 79,000 compounds, 15% with a hit somewhere; the sample as a whole holds those more often. No stated cut-off is given here; in the data, active means growth inhibition above about 70%; inactive means the rest.

What was measured:
[1] = NCI Yeast Anticancer Drug Screen. Data for the rad50 strain (AID 155);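 further: 0% = growth of vehicle-only cultures of the same strain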; conditions: S. cerevisiae rad50 strain growth inhibition; at 50.0 µM; stronger effect = higher value
In short: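 Cells are treated with compound, grown, and their growth is then scored against vehicle-only cultures of the same repair-deficient yeast strain.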

[2] = NCI Yeast Anticancer Drug Screen. Data for the mec2-1 strain (AID 157); conditions: S. cerevisiae mec2-1 strain, at 50.0 µM, stronger effect = higher value
In short: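 Strain: mec2-1 (DNA repair/cell cycle alteration). Compound exposure, then growth measured; inhibition expressed relative to vehicle.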

[3] = NCI Yeast Anticancer Drug Screen. Data for the sgs1 mgt1 strain (AID 161);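 further: 0% = growth of cultures given vehicle only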; conditions: S. cerevisiae sgs1 mgt1 strain, at 50.0 µM, stronger effect = higher value
In short: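 Read-out: growth inhibition vs vehicle controls. Cells: mutant yeast strain deficient in DNA damage repair.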

[4] = NCI Yeast Anticancer Drug Screen. Data for the cln2 rad14 strain (AID 165);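 further: 0% = growth equal to vehicle treated cultures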; conditions: S. cerevisiae cln2 rad14 strain, at 50.0 µM, stronger effect = higher value
In short: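 Compounds are applied to the cln2 rad14 yeast strain, and growth is then compared with that of vehicle-treated cultures to give inhibition.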

[5] = NCI Yeast Anticancer Drug Screen. Data for the bub3 strain (AID 167); conditions: S. cerevisiae bub3 mutant strain, at 50.0 µM, stronger effect = higher value
In short: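 Part of a panel of yeast mutants defective in DNA damage repair or cell cycle regulation. Each strain is grown with compound, and inhibition is calculated relative to solvent-treated cultures.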

[6] = NCI Yeast Anticancer Drug Screen. Data for the mlh1 rad18 strain (AID 175); conditions: S. cerevisiae mlh1 rad18 strain growth inhibition; at 50.0 µM; stronger effect = higher value
In short: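 Read-out is yeast growth inhibition, calculated against vehicle-only controls. The compound was applied to a strain engineered with DNA damage repair alterations.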

Measured: growth inhibition

O=C1CC2C(=O)N(Cc3ccccc3)C1C=C2S(=O)(=O)c1ccccc1 (stereo not given)
inactive: [1] -15.7% | [2] 21.6% | [3] 36.8% | [4] 4.25% | [5] -1.3% | [6] 4.9%

COc1ccc(C(=O)c2ccccc2)cc1OC
inactive: [1] 2.95% | [2] 13.8% | [3] -4.25% | [4] -21.4% | [5] -1.2% | [6] -7.85%

CC(=O)OCCOCNC(=S)N/N=C/c1ccc([N+](=O)[O-])s1
inactive: [1] 35.4% | [2] -5.2% | [3] 23.9% | [4] 32.5% | [5] 2.7% | [6] 12.6%

CC(C)Cc1cn(O)c2nc(=N)nc(N)c-2n1
inactive: [1] 4.95% | [2] -5.6% | [3] -1.7% | [4] -13.6% | [5] 5.8% | [6] 4%

CC1(C)COC(c2ccc(Cl)cc2)OC1
inactive: [1] 16.6% | [2] 14.6% | [3] 4.3% | [4] -12.5% | [5] 19.5% | [6] 26.1%

CCCCCCCCCCCCCCCCC(NC(C)=O)(C(=O)OCC)C(=O)OCC
inactive: [1] 23.9% | [2] 1.65% | [3] 20.9% | [4] 30.2% | [5] -1.25% | [6] 23.6%

COC(=O)c1cc(C(C)O)nc2ccccc12 (stereo not given)
inactive: [1] 4.95% | [2] 3.95% | [3] 6.25% | [4] 0.65% | [5] 27% | [6] 6.35%

COC(=O)CC1=CCCc2ccccc21
inactive: [1] -3.95% | [2] 1.55% | [3] -2.85% | [4] 7% | [5] 0.35% | [6] -22.2%

Clc1ccc2c(N3CCC(CCC4CCN(c5ncnc6cc(Cl)ccc56)CC4)CC3)ncnc2c1
inactive: [1] -17.9% | [2] -21.6% | [3] -7.4% | [4] -39.4% | [5] -14.6% | [6] -14.2%

O=C(NO)/C(CC(=O)c1ccccc1O)=N\O
inactive: [1] -5.4% | [2] -21.6% | [3] -11.2% | [4] -2.05% | [5] -4.15% | [6] -7.75%

OCC(O)C(O)C(O)c1nn(-c2ccc(Cl)cc2)c2nc3cc(Cl)c(Cl)cc3nc12 (stereo not given)
inactive: [1] 1.85% | [2] -28.6% | [3] -33.9% | [4] 15.4% | [5] 4.4% | [6] 0.85%

CC(=O)Nc1ccc(C(=O)N2C(=N)C(C#N)=C(O)/C2=C\c2ccc(Cl)c(Cl)c2)cc1
inactive: [1] -7.3% | [2] -5.7% | [3] -18.4% | [4] 1.3% | [5] -20.8% | [6] 2.15%

COc1cc(OC)nc(NS(=O)(=O)c2ccc(N)cc2)n1
inactive: [1] 6% | [2] -3.8% | [3] 20.9% | [4] 19.6% | [5] 10.3% | [6] 6.65%

C[n+]1ccc(/C=C/c2ccc(O)c(O)c2)c2ccccc21
inactive: [1] 49.8% | [2] 33.5% | [3] 41.2% | [4] 20.5% | [5] 3.5% | [6] 43%

CC(=O)OCC1OC(Sc2nc3ncnc(N)c3[nH]2)C(OC(C)=O)C(OC(C)=O)C1OC(C)=O (stereo not given)
inactive: [1] -0.55% | [2] -1.3% | [3] -18.9% | [4] -3.5% | [5] 4.5% | [6] -3.4%

CC(=O)Oc1cc(OC(C)=O)c2c(c1C)CC[C@@H]1[C@@H]2CC[C@]2(C)[C@@H](OC(C)=O)CC[C@@H]12
inactive: [1] 18.1% | [2] 10.1% | [3] -0.25% | [4] -17% | [5] -5.3% | [6] 34.3%

NCCNCCCCCCNC(=O)c1cccc2cc3ccccc3nc12
inactive: [1] -6.7% | [2] -25.4% | [3] -30.1% | [4] -7.55% | [5] -14% | [6] -102%

NC(N)=NC(N)=Nc1c(F)c(F)c(F)c(F)c1F
inactive: [1] -17.4% | [2] -33.1% | [3] -11.8% | [4] -14.5% | [5] -3.6% | [6] -20.6%

CC(C)(C)C(=O)C(C(=O)c1ccccc1)C(=O)C(C)(C)C
inactive: [1] -4.65% | [2] -16.4% | [3] 19.9% | [4] 6.85% | [5] 9.8% | [6] -30.2%

COC(=O)C1CCC[P+]1(C)C (stereo not given)
inactive: [1] 47.1% | [2] 41.7% | [3] 45.8% | [4] 13.8% | [5] 56.5% | [6] 38.5%
